Test results: PubChem BioAssay (NCATS)
Values joined by “and” are separate entries in the source; they are usually repeats but may differ in a detail not shown here. Equal values may be shown once. Inconclusive results are not listed. Active and inactive are the calls of the source. The call rests on the fitted dose curve; in most records, active means well fitted curve in the direction sought with a large enough effect; inconclusive means small, poorly fitted or top-dose-only effect, or another doubt; inactive means no such curve, though single readings can be large; an effect the other way counts as inactive or inconclusive. Residues, ends and D or L forms follow the SMILES beside them. *: point of attachment. Cbz = O=C(OCc1ccccc1)*

Experiments:
[1] = P-glycoprotein substrates identified in KB-8-5-11 adenocarcinoma cell line, qHTS therapeutic library screen (AID 1346987); further: nearly all actives have a fitted effect of over 65% in size
Summary of the method: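 Human cervical adenocarcinoma KB-8-5-11 cells, selected in colchicine to over-express P-gp and assayed without it, were exposed for 72 h to titrated compounds. An ATP-based luminescent viability signal gave AC50.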

[2] = NS1 protein of Zika virus - qHTS assay to identify small molecule inhibitors in human HEK 293 cells (AID 1347053); further: nearly all actives have a fitted effect of over 55% in size
Summary of the method: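 Readout was TR-FRET using paired anti-NS1 antibodies after 24 h infection of HEK 293 cells with ZIKV MR766 (MOI = 0.5). Compound preceded virus by 1 h; reduced signal reflects lower NS1 expression.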

[3] = qHTS of pediatric cancer cell lines to identify multiple opportunities for drug repurposing: Primary screen for DAOY cells (AID 1347090); further: nearly all actives have a fitted effect of over 55% in size
Summary of the method: (§1)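 Viability measured as metabolically active cells via CellTiter-Glo luminescence following 48 hours of compound exposure, 11-point dilutions in confirmatory testing. 500-1,000 cells/well plated 5 hours before dosing; controls were DMSO and 2.3 µM bortezomib.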

[4] = qHTS of pediatric cancer cell lines to identify multiple opportunities for drug repurposing: Primary screen for SJ-GBM2 cells (AID 1347091)
Summary of the method: as §1

[5] = qHTS of pediatric cancer cell lines to identify multiple opportunities for drug repurposing: Primary screen for TC32 cells (AID 1347089); further: nearly all actives have a fitted effect of over 60% in size
Summary of the method: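 Luminescent ATP read-out (CellTiter-Glo) of metabolically active TC32 cells after 48 h exposure. Concentration-response curves came from 11-point (MIPE, 0.78 nM–46 µM) or 8-point (NPC, 0.59 nM–46 µM) primary titrations; follow-up used 11 points.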
Potency means the concentration at half of the fitted maximal effect.

## CC(=O)N1CCN(c2ccc(OCc3nn(C)c(C)c3-c3cccc4c(CCCOc5cccc6ccccc56)c(C(=O)O)n(Cc5cccnc5)c34)cc2)CC1
[1]
  Potency: inactive
[2]
  Potency: inactive
[3]
  Potency: 0.118 µM (active)
[4]
  Potency: 1.05 µM (active)

## C[C@@H]1[C@H](C)CC[C@]2(C(=O)O)CC[C@]3(C)C(=CC[C@@H]4[C@@]5(C)C[C@@H](O)[C@H](O)[C@@](C)(CO)[C@H]5CC[C@]43C)[C@@H]12
[1]
  Potency: inactive
[5]
  Potency: inactive
[3]
  Potency: inactive

## CN(C)c1ccc(C(=O)NCCCCCCC(=O)NO)cc1
[1]
  Potency: 3.72 µM (active)
[5]
  Potency: 2.62 µM (active)
[3]
  Potency: 2.35 µM (active)
[4]
  Potency: 0.743 µM (active)

## COc1ccc(S(=O)(=O)Nc2cccnc2Nc2ccc(O)cc2)cc1
[1]
  Potency: 418 nM (active) and 920 nM (active)
[5]
  Potency: 8.29 µM (active)

## C[C@H]1[C@@H](OC(=O)CCC(=O)O)O[C@@H]2O[C@@]3(C)CC[C@@H]4[C@H](C)CC[C@@H]1[C@@]24OO3
[1]
  Potency: 16.6 µM (active)
[5]
  Potency: 14.7 µM (active)
[3]
  Potency: 11.8 µM (active)

## CC(C)C[C@@H](C=O)NC(=O)[C@H](CC(C)C)NC(=O)[C@H](CC(C)C)NC(=O)OCc1ccccc1 (Cbz-Leu-Leu-Leu-aldehyde)
[1]
  Potency: 5.26 µM (active)
[5]
  Potency: 2.34 µM (active)
[3]
  Potency: 0.743 µM (active)
[4]
  Potency: 0.105 µM (active)

## CC(C)OC(=O)[C@H](C)N[P@](=O)(OC[C@H]1O[C@@H](n2ccc(=O)[nH]c2=O)[C@](C)(F)[C@H]1O)Oc1ccccc1
[1]
  Potency: inactive
[5]
  Potency: inactive
[3]
  Potency: inactive
[4]
  Potency: inactive

## COc1cc2c(Nc3ccc(Cl)c(Cl)c3F)ncnc2cc1OCC1C[C@@H]2CN(C)C[C@H]2C1
[1]
  Potency: 18.7 µM (active)
[2]
  Potency: inactive
[3]
  Potency: 0.935 µM (active)
[4]
  Potency: 7.43 µM (active)

## CN(C)CCN1C(=O)c2cccc3cc(N)cc(c23)C1=O
[1]
  Potency: 14.8 µM (active)
[2]
  Potency: inactive
[3]
  Potency: 23.5 µM (active)
[4]
  Potency: 14.8 µM (active)

## O=C(CCCCCCC(=O)Nc1cccnc1)NO
[1]
  Potency: 18.7 µM (active)
[5]
  Potency: 20.8 µM (active)
[3]
  Potency: 14.8 µM (active)
[4]
  Potency: 7.43 µM (active)

## C[C@H](NC(=O)[C@@H](O)c1cc(F)cc(F)c1)C(=O)N[C@@H]1C(=O)N(C)c2ccccc2-c2ccccc21
[1]
  Potency: inactive
[5]
  Potency: inactive
[3]
  Potency: inactive
[4]
  Potency: inactive

## Cc1nc(NC(=O)N2CCC[C@@H]2C(N)=O)sc1-c1ccnc(C(C)(C)C(F)(F)F)c1
[1]
  Potency: 6.62 µM (active)
[2]
  Potency: inactive
[3]
  Potency: 7.43 µM (active)
[4]
  Potency: 5.9 µM (active)

## CCc1cc(C(C)=NOCc2ccc(C3CCCCC3)c(C(F)(F)F)c2)ccc1CN1CC(C(=O)O)C1
[1]
  Potency: inactive
[5]
  Potency: inactive
[3]
  Potency: 0.59 µM (active)

## C#C[C@]1(O)CC[C@@H]2[C@@H]3CCc4cc(O)ccc4[C@H]3CC[C@@]21C
[1]
  Potency: 11.8 µM (active)
[5]
  Potency: inactive
[3]
  Potency: 14.8 µM (active)
[4]
  Potency: 18.7 µM (active)

## O=C(NC1CC1)c1cccc(-c2ccc3c(NC(=O)C4CC4)n[nH]c3c2)c1
[1]
  Potency: inactive
[5]
  Potency: 9.3 µM (active)
[3]
  Potency: 1.18 µM (active)
[4]
  Potency: 13.2 µM (active)

## CC(C=CC(=O)NO)=C[C@@H](C)C(=O)c1ccc(N(C)C)cc1
[1]
  Potency: 1.05 µM (active)
[5]
  Potency: 2.34 µM (active)
[3]
  Potency: 1.48 µM (active)

## Nc1nc(=O)n([C@H]2C[C@H](O)[C@@H](CO)O2)cc1F
[1]
  Potency: 4.18 µM (active)
[5]
  Potency: 0.829 µM (active)
[3]
  Potency: inactive
[4]
  Potency: inactive

## CC(C)C[C@H](NC(=O)[C@@H](NC(=O)c1cccc(-c2ccccc2)n1)[C@@H](C)O)B(O)O
[1]
  Potency: 833 nM (active) and 820 nM (active)
[5]
  Potency: 0.466 µM (active)
[3]
  Potency: 0.059 µM (active)

## CCOC(=O)[C@@H](N)Cc1ccc(-c2cc(O[C@H](c3ccc(Cl)cc3-n3ccc(C)n3)C(F)(F)F)nc(N)n2)cc1
[1]
  Potency: inactive
[5]
  Potency: inactive

## CN(CC(=O)N(Cc1ccc(C2CCCCC2)cc1)c1ccc(C(=O)O)c(O)c1)S(=O)(=O)c1c(F)c(F)c(F)c(F)c1F
[1]
  Potency: inactive
[5]
  Potency: inactive

## CC(C)n1cnc2c(NCCc3ccc(O)cc3)nc(-c3csc4ccccc34)nc21
[1]
  Potency: 20.9 µM (active) and 20.6 µM (active)
[2]
  Potency: 26.4 µM (active)
[3]
  Potency: 11.8 µM (active)

## Cn1cc(CNCC2CCN(c3ncc(C(=O)NO)cn3)CC2)c2ccccc21
[1]
  Potency: 1.05 µM (active)
[5]
  Potency: 0.415 µM (active)
[3]
  Potency: 0.235 µM (active)
[4]
  Potency: 0.0743 µM (active)

## C[C@@H]1C(=O)O[C@H]2CC34[C@H]5C[C@@H](C(C)(C)C)C36[C@H](OC(=O)[C@@H]6O)O[C@@]4(C(=O)O5)[C@]21O (stereo not given in full)
[1]
  Potency: inactive
[5]
  Potency: inactive
[3]
  Potency: inactive
[4]
  Potency: inactive

## CC(C)(C)[N+]([O-])=Cc1ccc(S(=O)(=O)O)cc1S(=O)(=O)O
[1]
  Potency: inactive
[5]
  Potency: inactive
[3]
  Potency: inactive

## CCCCCN=C(N)NN=Cc1c[nH]c2ccc(OC)cc12
[1]
  Potency: 10.5 µM (active)
[5]
  Potency: 16.5 µM (active)
